{"source": "PubChem BioAssay AID504834", "about": "(National Center for Advancing Translational Sciences (NCATS), 2011)", "note": "Hit rate of the full screen: of about 320,000 compounds, about 22,000 (6.9%) were called active. Another 27% or so got no clear call; they are omitted. Only a selection was taken, and actives are over-represented in it overall. Unmarked numbers belong to inactive results. Calls follow the shape of the dose curve; as a rule, active = well fitted inhibition curve with a large enough effect; inconclusive = small, poorly fitted or top-dose-only effect, or another doubt; inactive = no such curve, though single readings can be large or run the other way. % is scaled to controls: 0 for no effect and ±100 for the full control effect; potency is read from the fitted curve at half-maximal effect.", "data": [{"experiment": "Primary qHTS for delayed death inhibitors of the malarial parasite plastid, 96 hour incubation", "details": "P. falciparum luciferase reporter growth; series mostly up to 28.7 µM; activity change, negative = inhibition: at the top concentration", "description": "The goal of this screen is to discover new antimalarial compounds that act by inhibiting the development of the apicoplast in the malarial parasite Plasmodium falciparum. The biochemical processes that make this organelle essential for erythrocytic stage parasites are not well understood. However, antibiotics such as azithromycin and tetracycline, which target the apicoplast translational machinery, have a potent antimalarial effect.\nWe have developed a cell-based assay that measures parasite growth based on the expression of an integrated copy of a firefly luciferase reporter. To detect small molecules that cause this \"delayed death\" phenotype, erythrocytes infected with the luciferase-expressing parasites were incubated with compounds for either one or two generations, corresponding to 48 and 96 hours, respectively. Compounds that inhibit parasite growth in the second generation, but not the first, should be enriched in antimalarials that target the apicoplast. Growth inhibition is detected by a decrease in luciferase activity.\nAssay Provider: David Fidock and Eric Ekland, Columbia University\nKeywords: NIH Roadmap, MLPCN, MLI, MLSMR, qHTS, NCGC, qHTS, malaria, luciferase, viability\nFour microliters of infected erythrocytes (2% hematocrit, 0.05% parasitemia final concentration) in culture medium were dispensed and the plates incubated for 96 hours at 37 C in 5% CO2. Two microliters of luciferase detection reagent was added and luminescence was detected by a ViewLux (PerkinElmer) reader.", "units": {"activity change, negative = inhibition": "%"}, "values": [{"smiles": "CC(NC(=O)c1ccc(S(=O)(=O)Nc2ccccc2)cc1)c1ccc(S(N)(=O)=O)cc1", "note": "(configuration not stated)", "activity change, negative = inhibition": -27.8}, {"smiles": "O=S(=O)([N-]c1nc2ccccc2nc1-[n+]1ccc(Cc2ccccc2)cc1)c1ccc(Br)s1", "Potency": "13.1 µM (active)"}, {"smiles": "CN(Cc1ccccc1)C(=O)CCc1ccccc1", "activity change, negative = inhibition": 96.1}, {"smiles": "Cc1ccccc1OCC(=O)Nc1nnc(S(=O)(=O)N2CCCC2)s1", "activity change, negative = inhibition": 40.6}, {"smiles": "Cc1cccn2c(=O)c(/C=C(\\C#N)C(N)=O)c(N3CCCCCC3)nc12", "activity change, negative = inhibition": -27}, {"smiles": "Cc1ccc(C(=O)C(C)OC(=O)Cc2n[nH]c(=O)c3ccccc23)cc1C", "note": "(configuration not stated)", "activity change, negative = inhibition": 19.1}, {"smiles": "O=C(OCCN=C1NS(=O)(=O)c2ccccc21)c1cccc([N+](=O)[O-])c1", "activity change, negative = inhibition": 48.1}, {"smiles": "Cc1cccc(C(=O)N2CCN(S(=O)(=O)N3CCCCC3)CC2)c1", "activity change, negative = inhibition": 30.2}, {"smiles": "Cc1ccc(-c2nc(C#N)c(NCCCn3ccnc3)o2)cc1", "activity change, negative = inhibition": 237}, {"smiles": "Oc1cc2c(cc1CN1CCN(c3ccccc3)CC1)OCO2", "activity change, negative = inhibition": 1.62}, {"smiles": "COc1ccc(C)cc1N(CC(=O)NC(C)c1ccccc1)S(C)(=O)=O", "note": "(configuration not stated)", "activity change, negative = inhibition": 169}, {"smiles": "CCOC(=O)N1CCC(c2cc(=O)n(-c3ccccc3)[nH]2)CC1", "activity change, negative = inhibition": 0.756}, {"smiles": "CC(C)c1csc(CN2CCC(CO)(Cc3ccccc3)CC2)n1", "activity change, negative = inhibition": 5.83}, {"smiles": "Cc1ccc(NC2CCCN(C(=O)CCc3cn[nH]c3)C2)cc1C", "note": "(configuration not stated)", "activity change, negative = inhibition": 32}, {"smiles": "O=S(=O)(Nc1ccccc1Br)c1cccs1", "activity change, negative = inhibition": 9.4}, {"smiles": "CCN(CC)c1ccc(/C=N/NC(=O)CNC(=O)c2cccnc2)cc1", "activity change, negative = inhibition": -2.84}, {"smiles": "Cn1c(=O)n(C)c2cc(C(=O)Nc3ccc(Br)cc3)ccc21", "activity change, negative = inhibition": 9.04}, {"smiles": "CCCCN(CC)CCNC(=O)CCNC(=O)Cn1ccc2ccccc2c1=O", "activity change, negative = inhibition": 3.37}, {"smiles": "CC(=O)Cn1cnc2c(cnn2-c2ccccc2)c1=O", "activity change, negative = inhibition": 2.1}, {"smiles": "CCNC(=O)c1cccc(NC(=O)C2CC(=O)N(CCc3ccccc3)C2)c1", "note": "(configuration not stated)", "activity change, negative = inhibition": 9.08}, {"smiles": "c1ccc(-c2cc(-c3ccccc3)[nH]n2)cc1", "activity change, negative = inhibition": -17.7}, {"smiles": "CCCc1nnc(NC(=O)CCC(=O)NC2CC2)s1", "activity change, negative = inhibition": 6.55}, {"smiles": "Cc1csc(/N=C/N(C)C)c1C#N", "activity change, negative = inhibition": 26.6}, {"smiles": "COc1ccc(S(=O)(=O)N2CCOCC2)cc1C(=O)NC1CCCCC1", "Potency": "4.65 µM (active)"}, {"smiles": "NC(=O)C1CCN(C(=O)c2cn(-c3ccccc3)nc2-c2cccnc2)CC1", "activity change, negative = inhibition": 34.6}, {"smiles": "C/C(=N\\NC(=O)c1ccc2ccccc2c1)c1cccnc1", "activity change, negative = inhibition": 18.6}, {"smiles": "COc1ccc(C(C)NC(=S)NC2CCCCC2)cc1OC", "note": "(configuration not stated)", "Potency": "10.4 µM (active)"}, {"smiles": "CC(Oc1ccccc1[N+](=O)[O-])C(=O)N/N=C/c1ccoc1", "note": "(configuration not stated)", "activity change, negative = inhibition": 39.7}, {"smiles": "Cc1ccc(C)c(OCc2cc(C(=O)N3CCN(c4cnccn4)CC3)no2)c1", "activity change, negative = inhibition": -41.1}, {"smiles": "CCCC(C)NC(=O)C1CCN(C(=O)C2CC(=O)N(c3ccc(C)cc3)C2)CC1", "note": "(configuration not stated)", "activity change, negative = inhibition": 332}, {"smiles": "O=C(NCc1ccccn1)C1CCN(S(=O)(=O)c2ccc(Br)cc2)CC1", "activity change, negative = inhibition": 21.9}, {"smiles": "CC(=O)N1CCc2c(sc(NC(=O)CCS(=O)(=O)c3ccc(C)cc3)c2C(N)=O)C1", "activity change, negative = inhibition": -29.3}, {"smiles": "Cc1cccc(NC(=O)c2cccc(C(F)(F)F)c2)c1", "activity change, negative = inhibition": 4.71}, {"smiles": "Cc1cc(-n2cnc(-c3cn(C)nc3C)n2)no1", "activity change, negative = inhibition": 48.3}, {"smiles": "CCCn1cc(S(=O)(=O)c2ccc(C)cc2)c(=O)c2cc(OCC)ccc21", "activity change, negative = inhibition": 32.7}, {"smiles": "N#C/C(=C/c1ccc(Cl)cc1)NC(=O)c1ccccc1", "Potency": "3.7 µM (active)"}, {"smiles": "NS(=O)(=O)c1ccc2nc(NC(=O)CS(=O)(=O)c3ccc(F)cc3)sc2c1", "activity change, negative = inhibition": -3.76}, {"smiles": "CCN1CCCC1CNC(=O)c1cc2cc(OC)c(OC)cc2[nH]1", "note": "(configuration not stated)", "activity change, negative = inhibition": -3.37}, {"smiles": "COc1ccccc1NC(=O)CCC(=O)N1CC(C)Oc2ccc(C)cc21", "note": "(configuration not stated)", "activity change, negative = inhibition": 7.94}, {"smiles": "Cc1cc(NC(=O)COc2ccc([N+](=O)[O-])cc2)no1", "activity change, negative = inhibition": -28.6}, {"smiles": "Cc1ccc(OCC(=O)Nc2ccc(N3CCN(C(=O)c4ccco4)CC3)cc2)c(C)c1", "activity change, negative = inhibition": 124}, {"smiles": "COc1ccc(CN2CCN(C(=O)c3cc(C4CC4)nn3-c3ccccc3)CC2)cc1F", "Potency": "11.7 µM (active)"}, {"smiles": "Cc1cc(C)n(-c2nnc(N3CCN(c4ccccc4)CC3)nn2)n1", "Potency": "0.329 µM (active)"}, {"smiles": "O=C(/C=C/Nc1ccc(S(=O)(=O)Nc2cnc3ccccc3n2)cc1)c1cccnc1", "activity change, negative = inhibition": 17.8}, {"smiles": "CC(NC(=O)c1ccccc1F)c1cccc2ccccc12", "note": "(configuration not stated)", "activity change, negative = inhibition": 43}, {"smiles": "C=CCn1c(SCC(=O)NC)nnc1C12CC3CC(CC(C3)C1)C2", "Potency": "11.7 µM (active)"}, {"smiles": "COc1ccc(-c2[nH]nc3c2C(c2ccncc2)C(C#N)=C(N)O3)cc1", "note": "(configuration not stated)", "Potency": "4.65 µM (active)"}, {"smiles": "CC(=O)Nc1ccc(Nc2nc3c(S(=O)(=O)c4ccc(C)c(C)c4)nnn3c3ccccc23)cc1", "activity change, negative = inhibition": 25}, {"smiles": "CC(=O)Nc1ccc(Oc2ccc3c(c2)C(=O)NC3=O)cc1", "activity change, negative = inhibition": -18.9}, {"smiles": "CN(CC(=O)NCCc1ccccn1)S(=O)(=O)c1ccc(Cl)cc1", "activity change, negative = inhibition": 10}, {"smiles": "Cc1ccc(CNC(=O)[C@@H](NC(=O)Cc2ccccc2)C(C)C)cc1", "activity change, negative = inhibition": 37.8}, {"smiles": "CCc1noc(C)c1C(=O)Nc1nc2ccc(OC)cc2s1", "activity change, negative = inhibition": 55.7}]}]}
